PubChem BioAssay (Tox21)
A number with no mark means an inactive call. Results filed as inconclusive are left out. A call without a number means that no potency is given here. Activity calls are given as the source filed them. Unless noted, the call rests on the fitted dose curve.

Experiments:
[1] = Nuclear factor erythroid 2-related factor 2/antioxidant responsive element (Nrf2/ARE) small molecule agonists: qHTS cell viability counter screen in human keratinocytes (AID 1919968; active means well fitted curve in the direction sought with a large enough effect in the repeat runs; an effect the other way counts as inactive or inconclusive; further: nearly all actives have a fitted effect of over 55% in size; further: potency means the concentration at half of the fitted maximal effect)
In short: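 Seed 1,500 KeratinoSens cells per well, then incubate 5 h at 37 C/5% CO2. Add compounds in DMSO and incubate 23 h. Add CellTiter-Fluor, wait 1 h and read fluorescence.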

[2] = Nuclear factor erythroid 2-related factor 2/antioxidant responsive element (Nrf2/ARE) small molecule agonists: luciferase reporter gene qHTS assay in human keratinocytes (AID 1919969); further: nearly all actives have a fitted effect of over 35% in size; further: potency means the concentration at half of the fitted maximal effect
[3] = target: Gonadotropin-releasing hormone receptor (Homo sapiens) (UniProt P30968); test: Human gonadotropin-releasing hormone receptor (GnRHR) small molecule agonists, calcium flux assay in GnRHR-HEK293 cells (AID 1920063); further: nearly all actives have a fitted effect of over 35% in size
Chain of Gonadotropin-releasing hormone receptor (Homo sapiens) (P30968 whole entry, looked up): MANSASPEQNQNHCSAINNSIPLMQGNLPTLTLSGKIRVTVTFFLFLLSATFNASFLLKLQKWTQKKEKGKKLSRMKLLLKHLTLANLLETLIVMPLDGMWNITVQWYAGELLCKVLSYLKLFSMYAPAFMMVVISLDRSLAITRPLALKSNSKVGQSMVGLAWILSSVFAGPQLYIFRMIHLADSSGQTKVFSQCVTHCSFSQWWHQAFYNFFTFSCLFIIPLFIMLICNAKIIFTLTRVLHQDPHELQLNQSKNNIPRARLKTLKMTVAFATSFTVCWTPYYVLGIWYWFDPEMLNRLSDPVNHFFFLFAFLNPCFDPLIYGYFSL
In short: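 Cells: HEK293 stably expressing human GnRHR. Steps: overnight (18 h) culture, 1 h calcium dye loading at 37 C, compound addition, kinetic fluorescence read at 480/540 nm. Each compound tested at 15 concentrations in triplicate.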

[4] = target: KiSS-1 receptor (Homo sapiens) (UniProt Q969F8); test: Human kisspeptin (KISS1R) small molecule agonists, calcium flux assay in KISS1R-HEK293 cells (AID 1920064; active means well fitted curve in the direction sought with a large enough effect in the repeat runs; an effect the other way counts as inactive or inconclusive)
Chain of KiSS-1 receptor (Homo sapiens) (Q969F8 whole entry, looked up): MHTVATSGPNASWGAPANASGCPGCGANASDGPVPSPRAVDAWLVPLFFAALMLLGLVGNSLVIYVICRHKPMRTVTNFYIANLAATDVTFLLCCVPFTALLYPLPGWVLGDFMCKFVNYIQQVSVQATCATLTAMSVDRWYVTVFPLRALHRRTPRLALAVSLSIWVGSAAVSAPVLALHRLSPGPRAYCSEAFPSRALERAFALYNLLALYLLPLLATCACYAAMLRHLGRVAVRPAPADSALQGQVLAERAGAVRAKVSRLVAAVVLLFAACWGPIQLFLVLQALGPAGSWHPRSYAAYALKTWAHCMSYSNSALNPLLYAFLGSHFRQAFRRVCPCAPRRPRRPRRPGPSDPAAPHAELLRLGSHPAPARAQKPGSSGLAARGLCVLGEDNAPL
In short: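 Cells plated and incubated 18 h; dye added, 1 h at 37 C; compounds in DMSO pinned in; signal read at 480/540 nm every second for 3 min. Each compound tested at 15 concentrations in triplicate.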

[5] = G protein-coupled receptor (GPCR) small molecule agonists, calcium flux assay: HEK293 wild type cell line counter screen (AID 1920065)
In short: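 Counter-screen of the Tox21 10K library for non-specific calcium release: dye-loaded cells received compounds in DMSO and were monitored by kinetic fluorescence (480/540 nm, 3 min). Fifteen concentrations, run in triplicate.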

[6] = p53 small molecule agonists, cell-based qHTS assay with rat liver microsomes: qHTS cell viability counter screen (AID 1963580); further: nearly all actives have a fitted effect of over 45% in size
In short: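 HCT-116 p53RE-bla, 4,000 cells/well, 5 h pre-incubation; cpd + rat liver microsomes 0.5 mg/mL + NADPH 0.5 mg/mL (final); 16 h, 37 C; CellTiter-Glo, 30 min RT; luminescence.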

[7] = target: 5-hydroxytryptamine receptor 2A (Homo sapiens) (UniProt P28223); test: 5-hydroxytryptamine receptor 2A (HTR2A) small molecule antagonists, cell-based qHTS assay (AID 1963586); further: nearly all actives have a fitted effect of over 45% in size
Chain of 5-hydroxytryptamine receptor 2A (Homo sapiens) (P28223 whole entry, looked up): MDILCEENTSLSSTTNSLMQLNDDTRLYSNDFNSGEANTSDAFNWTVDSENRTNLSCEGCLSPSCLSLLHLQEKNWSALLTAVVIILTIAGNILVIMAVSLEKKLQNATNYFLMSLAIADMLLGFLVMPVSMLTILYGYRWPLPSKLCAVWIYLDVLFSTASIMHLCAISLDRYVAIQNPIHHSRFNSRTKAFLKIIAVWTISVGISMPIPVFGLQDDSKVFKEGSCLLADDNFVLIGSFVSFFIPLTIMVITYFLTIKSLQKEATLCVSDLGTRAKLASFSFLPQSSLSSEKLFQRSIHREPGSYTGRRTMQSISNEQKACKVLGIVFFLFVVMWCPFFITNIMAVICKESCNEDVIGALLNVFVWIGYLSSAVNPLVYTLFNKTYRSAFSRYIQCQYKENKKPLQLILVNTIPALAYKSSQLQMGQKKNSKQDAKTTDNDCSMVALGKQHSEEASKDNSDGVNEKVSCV
In short: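 Antagonist-mode intracellular calcium assay: DOI (4 nM) added after 5 min compound pre-incubation at room temperature to dye-loaded HTR2A-CHO cells. Fluorescence followed for 3 min, sampled every second.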

[8] = target: 5-hydroxytryptamine receptor 2A (Homo sapiens) (UniProt P28223); test: 5-hydroxytryptamine receptor 2A (HTR2A) small molecule agonists, cell-based qHTS assay (AID 1963587); further: nearly all actives have a fitted effect of over 30% in size
In short: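 Kinetic calcium-flux fluorescence (2 min, 1 sec intervals) after compound addition in agonist mode. HTR2A-CHO cells were cultured 18 h, then dye-loaded 1 h at 37 C.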

[9] = target: Muscarinic acetylcholine receptor M1 (Homo sapiens) (UniProt P11229); test: Cholinergic receptor muscarinic 1 (CHRM1) small molecule agonists, cell-based qHTS assay (AID 1963589); further: nearly all actives have a fitted effect of over 35% in size
Chain of Muscarinic acetylcholine receptor M1 (Homo sapiens) (P11229 whole entry, looked up): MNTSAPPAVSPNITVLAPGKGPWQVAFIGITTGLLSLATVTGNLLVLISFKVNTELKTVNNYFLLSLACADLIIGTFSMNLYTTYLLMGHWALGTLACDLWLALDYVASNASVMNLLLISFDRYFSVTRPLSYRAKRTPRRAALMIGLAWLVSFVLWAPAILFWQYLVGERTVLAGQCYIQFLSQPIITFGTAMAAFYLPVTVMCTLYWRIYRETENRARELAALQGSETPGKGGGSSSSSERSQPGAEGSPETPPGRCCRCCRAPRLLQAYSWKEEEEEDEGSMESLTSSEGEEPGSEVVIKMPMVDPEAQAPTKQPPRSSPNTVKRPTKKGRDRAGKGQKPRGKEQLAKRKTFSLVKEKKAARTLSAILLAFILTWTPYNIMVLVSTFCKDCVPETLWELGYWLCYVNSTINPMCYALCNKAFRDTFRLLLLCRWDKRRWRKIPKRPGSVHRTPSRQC
In short: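 Agonist-mode qHTS in CHO cells stably carrying human muscarinic M1. Intracellular calcium is tracked by fluorescence every second after compound transfer; each compound runs at 15 concentrations in three independent runs.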

[10] = target: Beta-2 adrenergic receptor (Homo sapiens) (UniProt P07550); test: Adrenergic beta2 receptor (ADRB2) small molecule agonists, cell-based qHTS assay (AID 1963593);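 further: CHO cells stably overexpressing human ADRB2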
Chain of Beta-2 adrenergic receptor (Homo sapiens) (P07550 whole entry, looked up): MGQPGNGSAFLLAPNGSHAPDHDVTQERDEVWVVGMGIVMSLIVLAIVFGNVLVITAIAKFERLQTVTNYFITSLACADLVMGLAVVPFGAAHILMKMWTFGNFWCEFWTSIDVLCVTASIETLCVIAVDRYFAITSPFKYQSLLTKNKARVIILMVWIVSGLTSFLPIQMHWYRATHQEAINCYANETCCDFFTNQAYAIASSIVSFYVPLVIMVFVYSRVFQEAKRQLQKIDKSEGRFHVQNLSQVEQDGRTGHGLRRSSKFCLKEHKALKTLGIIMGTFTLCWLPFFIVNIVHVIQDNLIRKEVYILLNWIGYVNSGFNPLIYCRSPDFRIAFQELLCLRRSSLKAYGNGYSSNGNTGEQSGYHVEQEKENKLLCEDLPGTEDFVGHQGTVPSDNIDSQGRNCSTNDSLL
In short: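 CHO cells stably over-expressing ADRB2 were plated overnight at 37C, then dosed with compounds plus a stimulation mix containing 100uM IBMX and 25uM Ro-20-1724 for 0.5hr at room temperature. cAMP was measured by HTRF competition, 1hr.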

[11] = target: D(2) dopamine receptor (Homo sapiens) (UniProt P14416); test: Dopamine D2 receptor (DRD2) small molecule agonists, cell-based qHTS assay (AID 1963594); further: nearly all actives have a fitted effect of over 35% in size
Chain of D(2) dopamine receptor (Homo sapiens) (P14416 whole entry, looked up): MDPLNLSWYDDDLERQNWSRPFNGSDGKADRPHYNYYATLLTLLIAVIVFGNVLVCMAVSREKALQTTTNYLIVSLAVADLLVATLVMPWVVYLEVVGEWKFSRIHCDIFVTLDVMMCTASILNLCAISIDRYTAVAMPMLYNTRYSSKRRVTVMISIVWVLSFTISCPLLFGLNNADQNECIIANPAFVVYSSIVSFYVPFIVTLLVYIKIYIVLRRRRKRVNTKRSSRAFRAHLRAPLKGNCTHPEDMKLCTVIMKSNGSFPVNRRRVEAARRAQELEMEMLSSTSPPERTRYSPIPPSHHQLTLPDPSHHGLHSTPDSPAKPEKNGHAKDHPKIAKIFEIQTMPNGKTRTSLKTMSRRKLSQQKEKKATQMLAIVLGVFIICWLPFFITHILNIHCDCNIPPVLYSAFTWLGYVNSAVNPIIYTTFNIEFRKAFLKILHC
In short: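 cAMP accumulation in DRD2-HEK293 cells measured by HTRF after 1 h detection; compounds added 10 min before NKH477 (200nM […]) forskolin-analogue stimulation, 30 min at room temperature, with Ro20-1724 present at 0.1 mM final.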

[12] = target: D(2) dopamine receptor (Homo sapiens) (UniProt P14416); test: Dopamine D2 receptor (DRD2) small molecule antagonists, cell-based qHTS assay (AID 1963595; active means well fitted inhibition curve with a large enough effect in the signal ratio in the repeat runs, with a control signal flat; the % refers to the signal ratio; further: potency means the concentration at half of the fitted maximal effect)
In short: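 Stable D2 receptor HEK293 line, 24 h after seeding. Compound preincubated 10 min, then quinpirole (12 nM) with forskolin analogue NKH477 (200 nM), 30 min, room temperature. Detection by time-resolved FRET of cAMP.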

[13] = p53 small molecule agonists, cell-based qHTS assay: qHTS cell viability counter screen (AID 1963581); further: nearly all actives have a fitted effect of over 45% in size
In short: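 Cells: HCT-116 with p53 response element-driven beta-lactamase. Treatment: 16 h, 37 C, compounds in DMSO. Read: CellTiter-Glo luminescence after 30 min RT.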

[14] = target: Muscarinic acetylcholine receptor M1 (Homo sapiens) (UniProt P11229); test: Cholinergic receptor muscarinic 1 (CHRM1) small molecule antagonists, cell-based qHTS assay (AID 1963588); further: nearly all actives have a fitted effect of over 40% in size; further: potency means the concentration at half of the fitted maximal effect
In short: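 CHRM1-CHO calcium-flux assay, antagonist mode. Cells were seeded 18 h, dye-loaded 1 h at 37 C and given compound for 5 min at RT, then acetylcholine was added at 50nM. FDSS fluorescence was read 3 min; 15 concentrations, three runs.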

[15] = cAMP Responsive Elements (CRE) small molecule agonists, cell-based qHTS assay (AID 1963590)
In short: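 Agonist mode qHTS in CRE-bla HEK 293T cells: compounds dosed from DMSO for 3 h at 37 C/5% CO2, followed by LiveBLAzer B/G FRET substrate for 2 h at room temperature.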

[16] = target: Beta-2 adrenergic receptor (Homo sapiens) (UniProt P07550); test: Adrenergic beta2 receptor (ADRB2) small molecule antagonists, cell-based qHTS assay (AID 1963592); further: series mostly up to about 92 µM; nearly all actives have a fitted effect of over 50% in size
In short: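 Cells (CHO, stable ADRB2 overexpression) incubated 18-20hr at 37C; compounds added from DMSO; agonist mix (1nM isoproterenol, 100uM IBMX, 25uM Ro-20-1724) added; 0.5hr RT; d2-cAMP and anti-cAMP-cryptate added; 1hr RT; 665/615 nm read.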

[17] = p53 small molecule agonists, cell-based qHTS assay (AID 1963582; active means well fitted activation curve with a large enough effect in the signal ratio in the repeat runs, not every such curve was filed as active; the % refers to the signal ratio)
In short: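 Quantitative HTS in p53RE-bla cells: after a 5 h settling period, compounds delivered in DMSO were left on cells for 16 h at 37 C, and reporter induction was measured as fluorescence following 2 h substrate loading.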

[18] = cAMP Responsive Elements (CRE) small molecule antagonists, cell-based qHTS assay (AID 1963591; active means well fitted inhibition curve with a large enough effect in the signal ratio in the repeat runs, not every such curve was filed as active; the % refers to the signal ratio)
In short: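 Antagonist mode: test compounds are co-incubated with the adenylyl cyclase activator NKH477 (0.25 uM final) on CRE-bla HEK293T cells for 3 h at 37 °C, followed by LiveBLAzer substrate loading.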

[19] = p53 small molecule agonists, cell-based qHTS assay with human liver microsomes: qHTS cell viability counter screen (AID 1963579); further: nearly all actives have a fitted effect of over 45% in size
In short: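 Cells carrying the p53 response-element beta-lactamase reporter are treated for 16 h at 37 C with test compounds in the presence of human liver microsomes and NADPH (both 0.5 mg/mL final); ATP-based CellTiter-Glo luminescence then reports viability.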

[20] = p53 small molecule agonists, cell-based qHTS assay with rat liver microsomes (AID 1963578)
In short: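 Read-out is beta-lactamase reporter fluorescence (LiveBLAzer, 2 h, room temperature, dark) in p53RE-bla cells treated 16 h at 37 C with compound, rat liver microsomes and NADPH, both 0.5 mg/mL final.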

Row | Compound | Potency [1] | Potency [2] | Potency [3] | outcome [4] | outcome [5] | Potency [6] | Potency [7] | Potency [8] | Potency [9] | Potency [10] | Potency [11] | Potency [12] | Potency [13] | Potency [14] | Potency [15] | Potency [16] | Potency [17] | Potency [18] | Potency [19] | Potency [20]
1 | C=C1C(CCl)(CCl)C2(Cl)C(Cl)C(Cl)C1(Cl)C2(Cl)Cl (configuration not stated) | 38.1 µM (active) | 15.2 µM (active) | inactive | inactive | inactive | inactive | inactive | inactive | inactive | inactive | inactive | inactive | – | – | – | – | – | – | – | –
2 | C1COC(NC(C2CC2)C2CC2)=N1 | inactive | inactive | inactive | inactive | inactive | inactive | – | inactive | inactive | inactive | inactive | inactive | inactive | inactive | inactive | inactive | – | – | – | –
3 | COc1cc(NS(=O)(=O)c2ccc(N)cc2)nc(OC)n1 | inactive | inactive | inactive | inactive | inactive | inactive | – | – | – | – | inactive | inactive | inactive | – | inactive | inactive | inactive | inactive | – | –
4 | CCOc1ccccc1N | inactive | inactive | inactive | inactive | inactive | inactive | – | – | – | – | inactive | – | inactive | inactive | – | inactive | inactive | – | – | –
5 | O=C(CCCCC(=O)Nc1c(I)cc(I)c(C(=O)O)c1I)Nc1c(I)cc(I)c(C(=O)O)c1I | inactive | inactive | inactive | inactive | inactive | inactive | inactive | inactive | inactive | – | inactive | inactive | inactive | – | inactive | inactive | – | inactive | inactive | –
6 | Cc1ccsc1/C=C/C1=NCCCN1C | inactive | inactive | inactive | inactive | inactive | – | inactive | inactive | – | inactive | inactive | inactive | inactive | 0.0033 µM (active) | – | inactive | inactive | inactive | inactive | –
7 | Cc1cccc(C)c1OCC(=O)N[C@@H](Cc1ccccc1)[C@@H](O)C[C@H](Cc1ccccc1)NC(=O)[C@H](C(C)C)N1CCCNC1=O | inactive | inactive | inactive | inactive | inactive | inactive | inactive | – | inactive | – | inactive | inactive | inactive | inactive | – | inactive | – | – | inactive | –
8 | O=C(O)Cc1cn(-c2ccccc2)nc1-c1ccc(Cl)cc1 | inactive | inactive | inactive | inactive | inactive | inactive | inactive | inactive | inactive | inactive | inactive | inactive | – | inactive | – | – | inactive | – | inactive | –
9 | CN1CCN(CCCN2c3ccccc3Sc3ccc(C(F)(F)F)cc32)CC1 | 29.8 µM (active) | inactive | inactive | inactive | inactive | inactive | – | – | – | inactive | inactive | 0.0298 µM (active) | – | – | – | inactive | – | – | inactive | –
10 | Cc1cc(SC2=C(O)C[C@@](CCc3ccc(N)cc3)(C(C)C)OC2=O)c(C(C)(C)C)cc1CO | inactive | inactive | inactive | inactive | inactive | inactive | inactive | inactive | inactive | – | inactive | inactive | – | inactive | – | inactive | – | – | inactive | –
11 | CC(C(=O)O)c1cccc(Oc2ccccc2)c1 (configuration not stated) | inactive | inactive | inactive | inactive | inactive | inactive | – | – | – | inactive | inactive | inactive | inactive | – | inactive | inactive | inactive | inactive | – | –
12 | CN(C(=O)C(Cl)Cl)c1ccc(OC(=O)c2ccco2)cc1 | inactive | inactive | inactive | inactive | inactive | inactive | inactive | inactive | inactive | – | inactive | inactive | – | inactive | inactive | inactive | inactive | inactive | inactive | –
13 | CC(CCl)OC(C)CCl (configuration not stated) | inactive | inactive | inactive | inactive | inactive | inactive | – | inactive | inactive | – | – | – | – | inactive | inactive | inactive | inactive | – | inactive | –
14 | CCC1CO1 (configuration not stated) | inactive | inactive | inactive | inactive | inactive | – | inactive | inactive | inactive | – | inactive | inactive | inactive | inactive | inactive | inactive | inactive | inactive | inactive | –
15 | Brc1ccc(-c2ccccc2)cc1 | inactive | inactive | inactive | inactive | inactive | inactive | – | inactive | – | inactive | inactive | inactive | inactive | inactive | inactive | inactive | inactive | inactive | inactive | inactive
16 | COc1cc2[nH]c(=O)[nH]c(=O)c2cc1OC | inactive | inactive | inactive | inactive | inactive | inactive | inactive | inactive | inactive | – | – | inactive | inactive | inactive | – | inactive | inactive | inactive | inactive | inactive
17 | CCN(CC)CCNC(=O)c1cc(Cl)c(N)cc1OC | inactive | inactive | inactive | inactive | inactive | inactive | – | – | – | – | inactive | – | inactive | – | inactive | inactive | inactive | inactive | inactive | inactive
